Test results taken from PubChem BioAssay (EPA / NIEHS).
The source made the active and inactive calls. Rule for the calls: active = hit-call score of the fitted dose curve at least 0.9, where 1 is the maximum; inactive = score below 0.9.

Assay: CEETOX_H295R_CORTIC: CeeTox H295R High-throughput Steroidogenesis Assay for Corticosterone (CORTIC) (AID 2283437);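 note: corticosterone secreted into medium quantified by mass spectrometry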
Settings: actives raise or lower the signal
Method: CEETOX_H295R is a cell-based, multiplexed-readout assay that uses H295R, a human adrenal gland cell line, with measurements taken at 48 hours after chemical dosing in a 96-well plate.CEETOX_H295R_CORTIC is one of 23 assay component(s) measured or calculated from the CEETOX_H295R assay. It is designed to make measurements of hormone induction, a form of inducible reporter, as detected with absorbance signals by HPLC-MS-MS technology.Data from the assay component CEETOX_H295R_CORTIC was analyzed into 1 assay endpoint. This assay endpoint, CEETOX_H295R_CORTIC, was analyzed with bidirectional fitting relative to DMSO as the negative control and baseline of activity. Using a type of inducible reporter, gain or loss-of-signal activity using HPLC-MS-MS was used to understand synthesis of Corticosterone in H295R cell line at 48hr of chemical exposure. To generalize the intended target to other relatable targets, this assay endpoint is annotated to the steroid hormone intended target family, where the subfamily is glucocorticoids.
Cell culture and media preparation procedures were conducted in accordance with OECD Test No. 456 guidelines, with minor modifications. H295R cells (ATCC CRL-2128) were expanded for 5 passages and frozen in batches in liquid nitrogen. Prior to the steroidogenesis assay, H295R cells were thawed and passed at least 4 times. The maximum passage was 10. Cells were maintained in a 1:1 mixture of DMEM/F12 supplemented with 5ml/L ITS+ Premix (BD Bioscience) and 12.5 ml/L Nu-Serum (BD Bioscience). After seeding cells into 96-well plates at 50-60% confluency, cells were allowed to adhere overnight. Prior to chemical testing, culture medium was replaced with 175 uL medium containing 10 uM forskolin to stimulate steroidogenesis for 48 hours. Following prestimulation, forskolin medium was replaced with medium containing test chemical solubilized in DMSO (ensuring a final concentration of 0.1% DMSO). Test chemicals were incubated for 48 hours, then the medium was removed and split into 2 vials containing approximately 75uL each, and stored at -80 C prior to hormone analysis. For steroid quantification, media samples were shipped to OpAns, LLC (Durham, NC) on dry ice, and samples were thawed to room temperature prior to liquid-liquid extraction. Steroid hormones were extracted from media samples using methyl tertbutyl ether (MTBE). An extra derivatization with dansyl chloride was included for estrogen (estrone and estradiol) detection only. Steroid hormones were separated by HPLC, eluted using a reverse phase C18 gradient with electrospray positive ionization, followed by quantification by tandem mass spectrometry (MS/MS). Data were acquired on a MassHunter Workstation Acquisition version B03.01 (Agilent Technologies, Inc.) and processed using MassHunter Quantitative Analysis for QQQ. Accuracy was determined for each hormone analyte from 3 standards to determine upper and lower limits of quantification (ULOQ and LLOQ, respectively) using a 7-point standard curve. Precision and accuracy of the extraction and quantification methods were calculated as the percent relative standard deviation (%RSD) of the spiked standards and percent spiked standard recovered, respectively. […] Test medium was removed following chemical exposure, and cell viability was evaluated in the same wells by MTT. MTT procedures were as follows: after removal of test medium, 500 uL of 0.5 mg/ml of 3-[4,5-dimethylthiazol-2-y]2,5-diphenyltetrazoliumbromide solution was added to the cells. Following a 4-hour incubation at 37 C and 5% CO2 to allow formazan-crystal formation, the MTT solution was removed and blue formazan salt crystals were solubilized using 500uL anhydrous isopropanol with shaking for 20 minutes. Absorbance was read at 570 and 650nm using a Packard Fusion microplate reader. Background correction of absorbance units was used to determine percent change relative to controls. […]

SMILES | outcome | AC50
COC(=O)c1ccc(O)cc1 | inactive | –
Nc1ccc2c(c1)C(=O)c1ccccc1C2=O | – | 4.17 µM (active)
Cc1c(C(=O)O)c(O)cc2c1C(=O)c1c(O)c([C@@H]3O[C@H](CO)[C@@H](O)[C@H](O)[C@H]3O)c(O)c(O)c1C2=O | inactive | –
Oc1ccc2c(c1)OC[C@@H](N1CCC(O)(c3ccc(F)cc3)CC1)[C@H]2O | inactive | –
Cc1cc(NC(=O)C(=O)O)cc(C)c1Oc1ccc(O)c2c1CCC2 | – | 34.1 µM (active)
c1cc(-c2ccncc2)ccn1 | inactive | –
Nc1ccccc1N | inactive | –
CN1CCN(Cc2cc(-c3ccc4[nH]c(=O)oc4c3)co2)[C@@H](c2ccc(F)cc2)C1 | inactive | –
Cc1cccc(Nc2cc(Cl)nc(SCC(=O)O)n2)c1C | inactive | –
Cc1nc(C)nc(N2C[C@@H](C)N(c3ccnc([C@@H](C)O)n3)[C@@H](C)C2)n1 | inactive | –
COc1ccc(S(=O)(=O)N2C(=O)[C@@](c3ccccc3OC)(N3C[C@H](O)C[C@H]3C(=O)N(C)C)c3cc(Cl)ccc32)c(OC)c1 | inactive | –
COc1ccc(C)cc1N | – | 74.3 µM (active)
COc1ccc2c(c1)c(CC(=O)O)c(C)n2C(=O)c1ccc(Cl)cc1 | inactive | –
NC(=O)Cn1c(=O)cc(CCN2CCN(c3nccc4sccc34)CC2)c2ccc(F)cc21 | – | 4.46 µM (active)
Cc1nc(-c2ccc3c(c2)CCN(CCC2CCC(NC(=O)/C=C/c4ccc(F)cc4)CC2)CC3)no1 (stereo not given) | inactive | –
